Laboratory results published in PubChem BioAssay (NCATS).
“And” between values parts separate entries of the source, which are not always exact repeats. Equal entries are not always repeated. Inconclusive results are not listed. Where a structure was tested more than once in an assay, its records may differ in their call. The source made the active and inactive calls. Unless noted, the call rests on the fitted dose curve; in most records, active means well fitted curve in the direction sought with a large enough effect; inconclusive means small, poorly fitted or top-dose-only effect, or another doubt; inactive means no such curve, though single readings can be large; an effect the other way counts as inactive or inconclusive.

Legend:
[1] = Identifying Small Molecule Inhibitors of Pancreatic Cancer Stem Cells (SN12C, Spheroid) (AID 1259360); conditions: Potency: SN12C spheroid viability; further: potency means the concentration at half of the fitted maximal effect
Procedure, shortened: (§1)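 Adherent (2D) versus sphere (3D) formats; spheres generated 14 d in SCM beforehand. Compound transferred by pin tool after 4 h, 48 h incubation, CellTiter-Glo endpoint.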

[2] = Identifying Small Molecule Inhibitors of Pancreatic Cancer Stem Cells (A278, Adherent) (AID 1259361);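 further: viability read after 48 h compound exposure; nearly all actives have a fitted effect of over 35% in size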
Procedure, shortened: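 Spheroids grown 14 days in stem cell media on hydrogel-coated nonadherent plates; 2D lines seeded directly. Compounds added after 4 h attachment, 48 h at 37C, 5% CO2; CellTiter-Glo luminescence normalized to DMSO (no inhibition) and no-cell wells (full inhibition).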

[3] = Identifying Small Molecule Inhibitors of Pancreatic Cancer Stem Cells (Panc1, Adherent) (AID 1259362); conditions: Potency: viability; further: potency means the concentration at half of the fitted maximal effect
Procedure, shortened: as §1

[4] = P-glycoprotein substrates identified in KB-3-1 adenocarcinoma cell line, qHTS therapeutic library screen (AID 1346986); further: nearly all actives have a fitted effect of over 60% in size;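 further: potency means the concentration at half of the fitted maximal effect; potency is for cytotoxicity meaning loss of cell viability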; on activity change, negative = cytotoxicity: on the % scale 0 is the no-effect control and ±100 the full control effect
Procedure, shortened: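 Viability by CellTiter-Glo after 72 h compound exposure at 37 degree C, 5% CO2. Cytotoxic call: curve class -1.1 to -2.4, maximum response >50%, AC50 < 10 uM, compared across KB-3-1 and P-gp-overexpressing KB-8-5-11.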

[5] = P-glycoprotein substrates identified in KB-8-5-11 adenocarcinoma cell line, qHTS therapeutic library screen (AID 1346987); further: nearly all actives have a fitted effect of over 65% in size; further: potency means the concentration at half of the fitted maximal effect
Procedure, shortened: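 In this qHTS, P-gp-rich KB-8-5-11 cells received library compounds across a concentration range. Viability was quantified by luminescence after 72 h at 37 degree C.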

[6] = NS1 protein of Zika virus - qHTS assay to identify small molecule inhibitors in human HEK 293 cells (AID 1347053); further: nearly all actives have a fitted effect of over 55% in size; further: potency means the concentration at half of the fitted maximal effect
Procedure, shortened: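 Readout was TR-FRET using paired anti-NS1 antibodies after 24 h infection of HEK 293 cells with ZIKV MR766 (MOI = 0.5). Compound preceded virus by 1 h; reduced signal reflects lower NS1 expression.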

[7] = Natriuretic polypeptide receptor (hNpr1) antagonism - Pilot counterscreen GloSensor control cell line (AID 1347045; calls by dose curve; further: series mostly up to about 38 µM; on the % scale 0 is the no-effect control and ±100 the full control effect)
Procedure, shortened: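 HEK293 cGMP-sensor cells; 2% GloSensor reagent 2 h RT; LOPAC compounds in 1:5 titrations 30-50 min; 50 uM SNP 20 min; luminescence pre-read and post-read.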

[8] = target: Atrial natriuretic peptide receptor 2 (Homo sapiens) (UniProt P20594); assay: Natriuretic polypeptide receptor (hNpr2) antagonism - Pilot subtype selectivity assay (AID 1347050; calls by dose curve; further: on the % scale 0 is the no-effect control and ±100 the full control effect)
Atrial natriuretic peptide receptor 2 (Homo sapiens), sequence (P20594 whole entry, looked up): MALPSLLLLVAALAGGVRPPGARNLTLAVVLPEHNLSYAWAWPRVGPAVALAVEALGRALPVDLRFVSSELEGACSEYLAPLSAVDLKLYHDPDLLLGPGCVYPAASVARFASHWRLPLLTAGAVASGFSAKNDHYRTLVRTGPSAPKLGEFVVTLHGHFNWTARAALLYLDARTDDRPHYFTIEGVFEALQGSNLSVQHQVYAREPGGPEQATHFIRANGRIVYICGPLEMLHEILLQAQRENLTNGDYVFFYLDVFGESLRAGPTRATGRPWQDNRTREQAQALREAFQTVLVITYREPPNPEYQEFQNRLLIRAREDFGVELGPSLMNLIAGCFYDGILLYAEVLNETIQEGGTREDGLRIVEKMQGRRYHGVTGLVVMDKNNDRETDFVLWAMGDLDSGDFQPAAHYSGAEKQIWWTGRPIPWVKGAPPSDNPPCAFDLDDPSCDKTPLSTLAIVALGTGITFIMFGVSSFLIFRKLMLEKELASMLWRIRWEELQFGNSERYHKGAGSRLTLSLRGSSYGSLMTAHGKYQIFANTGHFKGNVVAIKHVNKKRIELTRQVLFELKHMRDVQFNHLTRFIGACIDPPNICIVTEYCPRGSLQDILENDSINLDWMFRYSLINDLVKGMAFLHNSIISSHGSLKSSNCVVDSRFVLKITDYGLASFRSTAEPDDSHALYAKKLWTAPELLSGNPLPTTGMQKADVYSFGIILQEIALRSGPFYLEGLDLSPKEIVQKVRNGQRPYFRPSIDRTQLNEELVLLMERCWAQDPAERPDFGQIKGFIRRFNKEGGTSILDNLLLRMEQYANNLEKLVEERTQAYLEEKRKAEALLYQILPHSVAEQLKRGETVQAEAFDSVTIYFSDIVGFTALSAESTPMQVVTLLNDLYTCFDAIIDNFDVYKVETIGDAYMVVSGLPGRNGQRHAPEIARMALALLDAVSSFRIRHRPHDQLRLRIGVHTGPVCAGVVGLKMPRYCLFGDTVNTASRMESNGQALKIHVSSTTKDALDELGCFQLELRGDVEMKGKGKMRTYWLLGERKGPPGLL
Procedure, shortened: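 Luminescence from a genetically encoded cGMP luciferase biosensor in hNpr2-expressing HEK293 cells is read before and 20 min after adding 1 nM hNppC. Test compounds, in interplate 1:5 titrations, are added 30-50 min ahead of the agonist.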

[9] = target: Tyrosine-protein phosphatase non-receptor type substrate 1 (Homo sapiens) + Leukocyte surface antigen CD47 (Homo sapiens) (UniProt P78324+Q08722); assay: CD47-SIRPalpha protein protein interaction - LANCE assay qHTS validation (AID 1347057; active means well fitted curve in the direction sought with a large enough effect in the signal ratio, with a control signal flat, not every such curve was filed as active; the % refers to the signal ratio; further: series mostly up to about 38 µM; 0% is about no effect)
Tyrosine-protein phosphatase non-receptor type substrate 1 (Homo sapiens) + Leukocyte surface antigen CD47 (Homo sapiens), sequence (P78324 whole entry, looked up, the tested form may be a part): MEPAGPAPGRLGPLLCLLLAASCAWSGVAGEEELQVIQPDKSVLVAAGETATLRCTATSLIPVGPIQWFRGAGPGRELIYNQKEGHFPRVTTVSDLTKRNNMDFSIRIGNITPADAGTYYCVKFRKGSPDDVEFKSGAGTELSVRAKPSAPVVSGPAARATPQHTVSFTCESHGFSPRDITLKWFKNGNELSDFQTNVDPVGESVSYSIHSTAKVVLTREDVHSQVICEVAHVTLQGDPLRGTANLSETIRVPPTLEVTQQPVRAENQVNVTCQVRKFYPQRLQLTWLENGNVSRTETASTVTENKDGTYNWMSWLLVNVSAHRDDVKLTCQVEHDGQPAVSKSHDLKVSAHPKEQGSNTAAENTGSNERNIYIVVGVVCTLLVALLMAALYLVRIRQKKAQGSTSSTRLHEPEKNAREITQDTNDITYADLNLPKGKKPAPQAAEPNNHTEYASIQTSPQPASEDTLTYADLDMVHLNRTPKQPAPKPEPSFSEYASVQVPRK
Tyrosine-protein phosphatase non-receptor type substrate 1 (Homo sapiens) + Leukocyte surface antigen CD47 (Homo sapiens), sequence (Q08722 whole entry, looked up, the tested form may be a part): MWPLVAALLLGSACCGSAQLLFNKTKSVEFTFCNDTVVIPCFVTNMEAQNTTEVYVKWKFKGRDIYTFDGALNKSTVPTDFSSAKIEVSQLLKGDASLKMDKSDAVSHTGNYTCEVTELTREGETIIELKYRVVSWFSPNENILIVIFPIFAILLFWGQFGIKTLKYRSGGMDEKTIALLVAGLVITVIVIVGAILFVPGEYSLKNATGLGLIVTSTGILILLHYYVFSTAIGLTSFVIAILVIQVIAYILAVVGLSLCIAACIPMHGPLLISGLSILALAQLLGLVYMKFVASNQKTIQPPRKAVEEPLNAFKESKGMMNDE
Procedure, shortened: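 Inhibition of soluble CD47/SIRPalpha ectodomain association by titrated compounds, measured as 665/615 nm time-resolved FRET ratio after sequential 30 min room-temperature incubations.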

[10] = target: Atrial natriuretic peptide receptor 1 (Homo sapiens) (UniProt P16066); assay: Natriuretic polypeptide receptor (hNpr1) antagonism - Pilot screen (AID 1347049; calls by dose curve;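 further: agonist-evoked cGMP luminescence read 20 min after hNppA addition; series mostly up to about 58 µM; on the % scale 0 is the no-effect control and ±100 the full control effect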)
Atrial natriuretic peptide receptor 1 (Homo sapiens), sequence (P16066 whole entry, looked up): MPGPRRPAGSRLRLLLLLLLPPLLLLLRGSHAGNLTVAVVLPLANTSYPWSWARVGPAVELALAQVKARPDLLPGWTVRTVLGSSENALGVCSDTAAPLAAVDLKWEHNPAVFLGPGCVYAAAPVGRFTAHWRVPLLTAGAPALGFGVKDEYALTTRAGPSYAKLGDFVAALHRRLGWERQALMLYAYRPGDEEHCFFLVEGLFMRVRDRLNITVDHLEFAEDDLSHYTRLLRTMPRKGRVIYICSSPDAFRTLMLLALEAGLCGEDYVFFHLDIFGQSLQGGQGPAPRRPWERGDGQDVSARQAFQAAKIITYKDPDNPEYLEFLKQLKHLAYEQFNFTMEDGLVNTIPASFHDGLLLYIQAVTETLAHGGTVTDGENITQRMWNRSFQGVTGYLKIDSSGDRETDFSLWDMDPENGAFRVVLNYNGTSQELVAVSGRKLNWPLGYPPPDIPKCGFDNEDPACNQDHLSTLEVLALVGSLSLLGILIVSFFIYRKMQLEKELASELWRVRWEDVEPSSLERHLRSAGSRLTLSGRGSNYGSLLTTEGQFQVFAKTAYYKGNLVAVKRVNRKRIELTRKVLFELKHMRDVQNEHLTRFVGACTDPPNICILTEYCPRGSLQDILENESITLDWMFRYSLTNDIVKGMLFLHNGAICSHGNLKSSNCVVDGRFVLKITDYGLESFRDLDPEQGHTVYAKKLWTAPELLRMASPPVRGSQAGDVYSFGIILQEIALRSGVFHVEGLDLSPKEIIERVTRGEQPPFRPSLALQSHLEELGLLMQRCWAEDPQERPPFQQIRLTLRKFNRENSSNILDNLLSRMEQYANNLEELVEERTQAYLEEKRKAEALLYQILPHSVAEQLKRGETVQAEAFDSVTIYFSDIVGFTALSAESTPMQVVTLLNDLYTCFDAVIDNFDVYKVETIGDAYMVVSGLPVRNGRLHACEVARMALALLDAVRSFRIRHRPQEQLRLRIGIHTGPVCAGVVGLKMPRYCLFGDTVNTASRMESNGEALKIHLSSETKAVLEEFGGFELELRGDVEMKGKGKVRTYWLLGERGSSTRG
Procedure, shortened: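 cGMP-sensor HEK293/hNpr1 cells, 1500/well, plated overnight at 37C. 2% GloSensor reagent, 2 h RT. Compound (23 nL pin transfer) 30 min RT, baseline luminescence pre-read. 0.1 nM hNppA, 20 min RT, post-read.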

Fc1ccc(Cl)cc1-c1nc(Nc2ccncc2)c2nccnc2n1
inactive: Potency [1] | IC50 (viability decrease) [2] | Potency [3] | Potency [4] | Potency [5] | Potency [6]

Cc1cccc(-c2[nH]c(C(C)(C)C)nc2-c2ccc3nccnc3c2)n1
inactive: Potency [1] | Potency [3] | outcome [7] | Potency [8] | Potency [6] | outcome [9]
active: Potency [4] 3.26 µM | Potency [5] 8.2 µM

Cc1cnc(Nc2ccc(OCCN3CCCC3)cc2)nc1Nc1cccc(S(=O)(=O)NC(C)(C)C)c1
inactive: Potency [1] | IC50 (viability decrease) [2] | Potency [5] | Potency [6]

CC(C)OC(=O)C1=CN(C(=O)c2ccc(F)c(F)c2)CC(C)(C)c2c1[nH]c1ccccc21
inactive: Potency [1] | IC50 (viability decrease) [2] | Potency [5] | Potency [6]

O=C1[C@H](Cc2ccc(O)cc2)N2C(=O)CCN(C(=O)NCc3ccccc3)[C@H]2CN1Cc1cccc2ccccc12
active: Potency [1] 20.9 µM | IC50 (viability decrease) [2] 1.05 µM | Potency [6] 9.35 µM

O=C1CCCC2=C1C(c1[nH]ncc1Cl)N=C(Nc1nc3ccccc3o1)N2 (stereo not drawn)
inactive: Potency [1] | Potency [3] | Potency [4] | Potency [5] | Potency [6]

O=C(OCC#CCSc1nnc(-c2ccc3ccccc3c2)o1)c1cc2ccccc2s1
inactive: Potency [1]

Cc1[nH]c(=O)c(C#N)cc1-c1ccc2nccn2c1
inactive: Potency [1] | IC50 (viability decrease) [2] | Potency [5] | outcome [7] | outcome [10] | Potency [8] | Potency [6] | outcome [9]

Cc1cc(Nc2nc(N[C@@H](C)c3ncc(F)cn3)ncc2Cl)n[nH]1
inactive: Potency [1] | IC50 (viability decrease) [2] | Potency [6]
active: Potency [5] 16.6 µM and 1.03 µM

Cc1ccnc(NS(=O)(=O)c2ccc(NC(=O)Nc3ccc(S(=O)(=O)Nc4nccc(C)n4)cc3)cc2)n1
inactive: Potency [4] | Potency [6]
active: Potency [1] 18.7 µM | Potency [3] 0.0235 µM
14.8 µM (active) and inactive: Potency [5]

Cc1c(CCOc2ccc(C(=O)O)cc2)c2cc(Cl)ccc2n1C(c1ccccc1)c1ccccc1
inactive: Potency [1] | IC50 (viability decrease) [2] | Potency [5] | Potency [6]

CC1(C)SCCN(S(=O)(=O)c2ccc(OCC#CCO)cc2)[C@@H]1C(=O)NO
inactive: Potency [1] | IC50 (viability decrease) [2] | Potency [4] | Potency [5] | Potency [6]

C[C@@H]1C[C@H]2[C@@H]3CCC4=CC(=O)C=C[C@]4(C)C3(F)[C@@H](O)C[C@]2(C)[C@@]1(O)C(=O)CO (stereo partly drawn)
active: IC50 (viability decrease) [2] 23.5 µM
inactive: Potency [1]

COc1ccc(CCN2CCN(CCCc3ccccc3)CC2)cc1OC
inactive: Potency [3] | Potency [5] | Potency [6]
active: Potency [1] 13.2 µM

C[C@H](NC(=O)Cc1cc(F)cc(F)c1)C(=O)N[C@@H]1C(=O)N(C)c2ccccc2-c2ccccc21
inactive: Potency [1] | IC50 (viability decrease) [2] | Potency [4] | Potency [5] | Potency [6]

CCC(C)N(C)C(=O)c1cc2ccccc2c(-c2ccccc2Cl)n1 (stereo not drawn)
inactive: Potency [1] | IC50 (viability decrease) [2] | Potency [3] | outcome [7] | Potency [8] | Potency [6] | outcome [9]

Cc1cc(C=c2sc3nc4ccccc4n3c2=O)c(C)n1-c1ccccc1
inactive: Potency [1] | IC50 (viability decrease) [2] | Potency [5] | Potency [6]

C/C(=C\C(=O)Nc1ccccc1C(=O)O)c1ccc2ccccc2c1
inactive: Potency [1] | Potency [3] | Potency [5]

CN([C@@H](Cc1ccc(OS(=O)(=O)c2cccc3cnccc23)cc1)C(=O)N1CCN(c2ccccc2)CC1)S(=O)(=O)c1cccc2cnccc12
inactive: Potency [1] | IC50 (viability decrease) [2] | Potency [3] | activity change, negative = cytotoxicity [4] -0.309% [at 5.11 µM] | activity change, negative = cytotoxicity [5] -4.44% [at 5.11 µM]

CCN(c1ccccc1)c1cc(NC)[n+](C)c(C)n1
inactive: Potency [1] | IC50 (viability decrease) [2] | Potency [3] | Potency [5] | Potency [6]

NC(=O)C1CCCc2c1[nH]c1ccc(Cl)cc21 (stereo not drawn)
inactive: Potency [1] | Potency [3] | Potency [5] | Potency [6]

Cc1ccc2c(c1)C(=O)[C@@]1(O)CCN(c3ccccc3)C1=N2
inactive: Potency [1] | IC50 (viability decrease) [2]

O=C(O)CCc1ccc(NCc2cccc(Oc3ccccc3)c2)cc1
inactive: Potency [1] | IC50 (viability decrease) [2] | Potency [3] | Potency [5] | Potency [6] | outcome [9]

COc1cc(F)c(F)c(Nc2ccc(I)cc2F)c1NS(=O)(=O)C1(C[C@H](O)CO)CC1
inactive: Potency [1] | Potency [4] | Potency [5] | Potency [6]
active: IC50 (viability decrease) [2] 20.9 µM

Cc1cc(-c2ccc(CC(=O)Nc3ccc(-c4cccnc4)cc3)cc2)ccn1
active: IC50 (viability decrease) [2] 18.7 µM
inactive: Potency [1]

OC(CN1CCC(Cc2ccc(F)cc2)CC1)c1ccc(Cl)cc1 (stereo not drawn)
inactive: Potency [1] | IC50 (viability decrease) [2] | Potency [5] | outcome [7] | Potency [8] | Potency [6] | outcome [9]
